An excerpt weighted towards active compounds, which were near 2.7% of everything screened.
Nrf2 inh: Nrf2 qHTS screen for inhibitors; A549 ARE-Fluc reporter, luciferase luminescence, 18-24 h; Potency, µM (titrated, usually from 46 µM), for inactives: at the highest dose activity change, negative = inhibition, hits mostly inhibitors; 360,000 tested, 2.1% active; AID 504444, 2011; also: potency is read from the fitted curve at half-maximal effect; % is scaled to controls: 0 for no effect and ±100 for the full control effect; nearly all actives have a fitted effect of over 60% in size
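A549 ARE_Fluc cells, 5000/well, 5% FBS OPTI-MEM; compounds in dose-response, 18-24 h at 37 °C/5% CO2; CellTiter-Fluor viability read (Ex 405/Em 525), then BugLite luciferase luminescence = Nrf2 activity.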
Nrf2 activator: qHTS of Nrf2 Activators | AREc32 ARE-luciferase reporter (MCF7-derived line), luminescence, 24 h | Potency, µM (titrated, usually from 46.1 µM), for inactives: at the highest dose activation, actives largely listed as activators | 410,000 tested, 0.31% active; also: potency is read from the fitted curve at half-maximal effect; % of control where 0% means no effect; nearly all actives have a fitted effect of over 65% in size
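ARE-driven firefly luciferase activity in AREc32 cells measured after a 24 hr compound exposure at 37 deg C, using Steady-Glo reagent and a 30 min room-temperature hold.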
A549 tox: Nrf2 qHTS screen for inhibitors: counterscreen for cytotoxicity; A549 ARE-Fluc cells, CellTiter-Fluor viability, 18-24 h; 390,000 tested, 0.16% active; Potency, µM (top dose mostly 46 µM), inactives show at the highest dose activity change, negative = cytotoxicity, actives largely listed as inhibitors; also: potency is read from the fitted curve at half-maximal effect; % is scaled to controls: 0 for no effect and ±100 for the full control effect
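A549 ARE-Fluc cells in 5% FBS OPTI-MEM, 5000 cells/well, rested 2 h then exposed to compounds in concentration-response for 18-24 h at 37 °C. Viability by CellTiter-Fluor fluorescence (Ex 405/Em 525) after 30 min; luciferase luminescence (BugLite, 15 min, RT) read afterwards.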
LDHA block: qHTS assay for inhibitors of human lactate dehydrogenase; AID 1347041, 2019; 480,000 tested, 0.15% active; purified LDHA, NADH/diaphorase-resazurin fluorescence; stronger effect = lower value; L-lactate dehydrogenase A chain (Homo sapiens), P00338; activity change, % (values are at about 110 or 230 µM); in the data active = activity change below about -30%; inconclusive = mostly about -25% to -30%;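 also: plate controls were DMSO wells for no effect and wells without enzyme for full effect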
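Human LDH5 at 2 nM final in Tris HCl pH 7.4 with 0.06 mM NADH and 0.2 mM pyruvate, reacted 5 minutes at room temperature. Remaining NADH coupled via diaphorase/resazurin; resorufin fluorescence read at 0 and 20 minutes, normalized to enzyme-free and DMSO wells.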
IDH1 R132H inh: qHTS for Inhibitors of mutant isocitrate dehydrogenase 1 (IDH1): qHTS. Isocitrate dehydrogenase [NADP] cytoplasmic (Homo sapiens), O75874. 390,000 tested, 0.093% active. Potency, µM (top dose mostly 76.6 µM), for inactives: at the highest dose activity change, negative = inhibition, most hits filed as inhibitors. IDH1-R132H enzyme, NADPH consumption, diaphorase/resazurin fluorescence; also: potency is read from the fitted curve at half-maximal effect; % is scaled to controls: 0 for no effect and ±100 for the full control effect; nearly all actives have a fitted effect of over 65% in size
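IDH1-R132H (0.5 ug/mL) preincubated 30 min with compound, then NADPH (0.016 mM) and alpha-KG (2 mM) added; 80 min at RT, pH 7.5. Remaining NADPH coupled via diaphorase/resazurin to fluorescence (540/590 nm); concentration-response curves normalized to no-enzyme control.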
12-LOX inh: Primary qHTS assay for inhibitors of human arachidonate 12S-lipoxygenase (ALOX12): Round 2; Polyunsaturated fatty acid lipoxygenase ALOX12 (Homo sapiens), P18054; purified 12hLO, xylenol orange hydroperoxide absorbance; Potency, µM (doses to about 108 µM), for inactives: at the top dose activity change, negative = inhibition, actives largely listed as inhibitors; 580,000 tested, 1.1% active; also: potency is read from the fitted curve at half-maximal effect; % is scaled to controls: 0 for no effect and ±100 for the full control effect
Target sequence (P18054 whole entry, looked up): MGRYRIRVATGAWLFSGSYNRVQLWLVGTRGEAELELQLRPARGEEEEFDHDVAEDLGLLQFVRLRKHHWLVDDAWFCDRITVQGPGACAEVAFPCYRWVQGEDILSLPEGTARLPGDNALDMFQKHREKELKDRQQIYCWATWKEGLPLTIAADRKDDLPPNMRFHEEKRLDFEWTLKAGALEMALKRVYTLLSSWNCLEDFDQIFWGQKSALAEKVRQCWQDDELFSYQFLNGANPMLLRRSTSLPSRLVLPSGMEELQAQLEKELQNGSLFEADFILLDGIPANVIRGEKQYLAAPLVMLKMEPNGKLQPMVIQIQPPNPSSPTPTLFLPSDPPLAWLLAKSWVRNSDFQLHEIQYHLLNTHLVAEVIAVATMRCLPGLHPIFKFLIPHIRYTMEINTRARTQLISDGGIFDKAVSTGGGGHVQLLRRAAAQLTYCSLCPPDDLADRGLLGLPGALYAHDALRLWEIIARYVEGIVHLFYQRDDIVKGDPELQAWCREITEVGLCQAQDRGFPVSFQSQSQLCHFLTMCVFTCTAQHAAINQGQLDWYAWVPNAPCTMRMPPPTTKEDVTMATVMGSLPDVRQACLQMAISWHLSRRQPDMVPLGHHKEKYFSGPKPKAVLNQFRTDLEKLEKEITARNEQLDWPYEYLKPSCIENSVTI
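Purified human 12hLO at 150 nM in 25 mM Hepes, 0.01% Triton X-100, pH 7.0, preincubated 15 min at room temperature with compound. Reaction started with 40 uM arachidonic acid, 30 min at room temperature. Hydroperoxide measured by Fe-xylenol orange, 573/405 nm absorbance ratio.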
* marks the source's active call; other numbers are inactive results; u = inconclusive; x = not tested or not shown; ! = a repeat was not active; [ ] = dose if it differs, or a comment. Unless noted, calls follow the shape of the dose curve; as a rule, active = well fitted curve in the direction sought with a large enough effect; inconclusive = small, poorly fitted or top-dose-only effect, or another doubt; inactive = no such curve, though single readings can be large; an effect the other way counts as inactive or inconclusive.

SMILES	Nrf2 inh	Nrf2 activator	A549 tox	LDHA block	IDH1 R132H inh	12-LOX inh
COc1ccc(/C=C(\C#N)c2nc3ccccc3[nH]2)c(OC)c1	x	x	x	3	x	57%
Oc1cccc(/C=N/N(Cc2ccccc2)c2ccccc2)c1	14%	0%	0%	3	9%	50µM*
CCCN1C(C(=O)c2ccccc2)=C(OC(=O)COc2ccccc2)c2ccccc2S1(=O)=O	23µM*	-2%	u	-2	-13%	u
Oc1ccc2ccccc2c1CNc1ccc(Br)cc1	-1%	u	-1%	21	13%	3.5µM*
CSc1ccc(C2C(C(=O)c3ccco3)=C(O)C(=O)N2c2nnc(SC)s2)cc1 (stereo not drawn)	u	3%	1%	1	19%	40µM*
CCCCCCCCCCCCCCCCCCOS(=O)(=O)O	x	x	x	x	x	20%[176 µM]
CC(Nc1ccc(N2CCOCC2)cc1)c1nc2scc(-c3cccs3)c2c(=O)[nH]1 (stereo not drawn)	x	x	x	12	x	35µM*
CC(=O)Nc1ccc(NC(=S)NC(=O)/C=C/c2ccc(Cl)cc2)cc1	u	0%	0%	1	2%	0%
COc1ccc(C(=O)NC(=S)Nc2ccc(S(=O)(=O)Nc3cc(OC)ncn3)cc2)cc1	-16%	-1%	17%	-1	0%	10µM*
Cc1ccc(NC(=S)/C(C#N)=C2/Nc3ccccc3S2)cc1	x	-5%	x	-20	-6%	13µM*
CCCCC(=O)Nc1ccc(-c2cn3ccc(C)nc3n2)cc1	x	x	x	-2	x	2%
CCCCCCC(=O)N(O)C1CC(=O)N(c2ccc(Cl)cc2)C1=O (stereo not drawn)	1%	u	-13%	-2	3%	1.3µM*
COc1cccc(-c2cc(C(=O)Nc3ccc(Br)c(C)c3)[nH]n2)c1	19%	0%	2%	-9	-28%	2%
O=C(c1ccc(F)cc1)C1CCN(C(=O)N2CCOCC2)CC1	x	-1%	-4%	-5	-4%	0%
N#Cc1c(-c2ccccc2)cc(-c2ccccc2)nc1SCC(=O)NCC(=O)O	-4%	-1%	1%	-102*	-1%	-14%
COc1ccccc1NC(=O)CC1C(=O)Nc2nc3ccccc3n21 (stereo not drawn)	x	x	x	-5	x	u
Cc1cc(Cl)ccc1OC(C)C(=O)Nc1ccc(C(=O)Nc2ccccc2C(=O)O)cc1 (stereo not drawn)	u	-2%	-18%	-10	17%	50µM*
Cc1ccc(Oc2c(C)nc(-c3ccccc3)[nH]c2=O)cc1	u	0%	-6%	-1	2%	u
O=C(O)CCN1C(=O)/C(=C/c2ccc(-c3nc4ccccc4s3)o2)SC1=S	3%	6%	-21%	-1	2%	40µM*
CCN(CC)c1ccc(NC(=O)Nc2cccc(C(C)=O)c2)cc1	15µM*	5%	-1%	26	2%	u
CC(C)S(=O)(=O)c1oc(-c2ccc(F)cc2)nc1S(=O)(=O)c1ccccc1	u	u	u	2	17%	-7%
COCCNC(=O)CSCc1nc(-c2ccc(OC)c(OC)c2)oc1C	x	x	x	-3	x	-7%
COc1cccc(NC(=O)c2nn(CC(C)C)c(=O)c3ccccc23)c1	x	x	x	7	x	u
O=C(O)c1cc(-c2ccco2)nn1-c1cccc(Cl)c1	-7%	4%	3%	-2	6%	35µM*
COc1ccccc1-c1cc(C(=O)O)c2cccc(C)c2n1	x	x	x	4	x	10µM*
CC(C)[C@H](NS(=O)(=O)c1ccccc1)C(=O)OCC(=O)N1N=C(c2ccc(Cl)cc2)CC1c1ccco1 (stereo partly drawn)	u	24%	-27%	0	4%	40µM*

Source: PubChem (National Center for Advancing Translational Sciences (NCATS))
